# Only some compounds are listed: those with a hit (about 1.8% of all), similar ones and a draw of the others.
# SUMO Mot1 rescue: yeast Mot1-301 growth rescue at high temperature, primary screen, SUMOylation pathway inhibitor project, S. cerevisiae, ATP luminescence, 38.5C | S. cerevisiae Mot1-301 growth rescue; percent above DMSO median, 100 means doubled | actives 1% (n = 320,000) | growth rescue, % at 18.8 µM | AID 2716, 2010;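 active = every valid replicate shows activation above 250% relative to neutral control wells; inactive = the rest, any valid replicate at or below 250%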
# NALP1 yeast inh: NALP1 inflammasome inhibitors in reconstituted yeast, colorimetric, S. cerevisiae, triplicate retest; actives 0.61% (n = 280,000); S. cerevisiae NALP1/ASC/caspase-1 growth, X-gal OD620, 72 h; inhibition, % at 10 µM; in the data active = inhibition mostly above about 24%, no sharp cut-off; inactive = mostly below about 32%
# PolyA inhibitor: polyadenylation inhibitors in yeast reporter cells, primary screen, luminescence, S. cerevisiae; actives 0.02% (n = 300,000); S. cerevisiae SKY197-pL101 polyadenylation reporter, beta-gal luminescence; efflux-impaired pdr1/pdr3 knockout yeast; score 100 = 6 SD above DMSO; activity score, % at 12 µM;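 active = lowest replicate activity score at least 50, where 100 means six control SD above control mean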;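 also: yeast exposed to compound for 9 h at 30 °C; higher score means more reporter readthrough which indicates perturbed polyadenylation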
# NALP3 yeast inh: NALP3 inflammasome inhibitors in reconstituted yeast, primary screen, luminescence, uHTS; Yeast reconstituted NLRP3/ASC/caspase-1, beta-gal luminescence, 24 h; inhibition, % at 10 µM; actives 0.39% (n = 330,000);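 active = inhibition of 50% or more; inactive = inhibition below 50%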
# Numbers stand for hits; - = inactive; . = no result given.
SMILES,SUMO Mot1 rescue,NALP1 yeast inh,PolyA inhibitor,NALP3 yeast inh
Cc1ccc(/C=N/NC(=O)CN2CCN(Cc3ccccc3)CC2)o1,-,45,-,-
CCOC(=O)c1ccc(NC(=O)COc2ccc(S(=O)(=O)NC(C)CC)cc2)cc1 (stereo unspecified),-,28,-,-
COC(=O)CN(c1ccccc1C)S(C)(=O)=O,-,31.3,-,-
CCOC(=O)C1C(c2ccc3c(c2)OCO3)NC(=O)NC1(O)C(F)(F)F (stereo unspecified),-,-,-,-
Cc1nn(-c2ccccc2)c(C)c1/C=N/O,-,-,-,-
O=C(O)CSc1cc(NS(=O)(=O)c2ccc(Cl)cc2)c2ccccc2c1O,-,-,-,.
O=C(Nc1nc2ccsc2c(=O)s1)C1CCC1,-,.,-,-
CC(NC(=O)/C(C#N)=C/c1ccc([N+](=O)[O-])o1)c1ccccc1 (stereo unspecified),-,68,-,-
Nc1ncnc(Nc2ccc(F)cc2)n1,-,-,-,-
O=C(NCC(c1ccc(F)cc1)N1CCOCC1)c1cc(F)c(F)c(F)c1F (stereo unspecified),-,-,-,-
Cc1cc(-c2nnc(SCC(=O)Nc3ccccc3C(F)(F)F)o2)c(C)n1-c1ccccc1,-,44,-,-
COc1ccc(C(CCNC(C)c2ccccc2)c2ccc(F)cc2)cc1 (stereo unspecified),-,43,-,-
CC1CCN(CCCCOc2ccc([N+](=O)[O-])cc2)CC1,-,-,-,-
Cc1cc(OCCCn2ccnc2)cc(C)c1Cl,-,-,-,-
COCCCNCCOCCSc1ccc(Cl)cc1,279,-,-,-
CC(/C=C/c1ccco1)=N\NC(=O)CNc1ccc2ccccc2c1,-,20,-,-
CC(C)(C)OC(=O)[C@H](CCCCN)NC(=O)c1nc[nH]c1C(=O)NCCCCCN,-,.,-,-
COc1ccc(-n2cc(CN(C)CCO)c(-c3cccc(F)c3)n2)cc1,-,24,-,-
O=C(C1COc2ccccc2O1)N1CCN(c2nc3ccccc3s2)CC1 (stereo unspecified),-,-,-,-
CCOC(=O)Cn1c(CN(C)Cc2ccccc2)nc2c1c(=O)n(C)c(=O)n2C,-,.,-,-
O=C(OCCc1cc2ccccc2c(=O)o1)c1ccccc1C(F)(F)F,-,.,.,-
Cc1cc(C)c(S(=O)(=O)NCc2ccncc2)c(C)c1,-,38.9,-,-
O=C1/C(=C/c2ccco2)CCc2ccccc21,-,-,-,-
COCCN1Cc2cccc(C(=O)Nc3cc(OC)ccc3OC)c2C1=O,-,28,-,-
NC(=O)NC(=O)COC(=O)c1ccccc1OCc1ccc(F)cc1,-,.,-,-
SMILES,SUMO Mot1 rescue,NALP1 yeast inh,PolyA inhibitor,NALP3 yeast inh
CC(C)c1ccc(NCCC(=O)c2ccc(Br)cc2)cc1,324,-,-,-
c1ccc2nc3c(nc2c1)CCCC3,-,-,-,-
COc1ccc(-n2c(Cc3cccn3C)nnc2SCC(=O)N2CCCc3ccccc32)cc1,-,-,-,-
Cc1ccccc1C(=O)NC1CCS(=O)(=O)C1 (stereo unspecified),.,-,-,-
COCCN(C(=O)COC(=O)CSc1ccccc1)c1c(N)n(Cc2ccccc2)c(=O)[nH]c1=O,355.7,.,-,-
O=C(CCc1nc(-c2ccccc2)c(-c2ccccc2)o1)OCc1ccc(Cl)cc1,-,37,-,-
Cc1ccc2nc(N(CCCN(C)C)C(=O)CCc3ccccc3)sc2c1,-,48,-,.
CCCc1nnc(NC(=O)CC(=O)Nc2ccccc2C(=O)O)s1,-,40,-,-
COc1ccc(CNC(=O)COC(=O)c2cc(-c3ccc(Cl)s3)nc3ccccc23)cc1,276,-,-,-
COc1ccc(C)cc1C(=O)CCC(=O)NC1CCCCC1,-,-,-,-
CCC(=O)n1nc(-c2ccc(OC)cc2)nc1N,.,24,-,-
CCC1CCCCN1CCNC(=O)CNS(=O)(=O)c1ccc2nc(C)sc2c1 (stereo unspecified),315,-,-,-
O=C(O)CN1C(=O)/C(=C/c2ccc(N3CCCCC3)o2)SC1=S,-,-,106,-
Cc1ccc(-n2nc3c(c2NC(=O)c2ccc(OC(C)C)cc2)CS(=O)C3)cc1 (stereo unspecified),-,-,-,-
O=C(NC1(C(F)(F)F)NC(=O)N(c2ccccc2F)C1=O)c1ccncc1 (stereo unspecified),-,-,-,-
O=[N+]([O-])c1cccc(-c2cc(-c3cc(Br)ccc3O)[nH]n2)c1,-,-,-,-
CCN(c1ccccc1)S(=O)(=O)c1ccc(Cl)c(NC(=O)COC(=O)c2cc(O)c3ccccc3c2O)c1,-,.,-,-
CCCN1CCN(CCCNC(=O)c2cc3c(=O)[nH]c4ccccc4c3s2)CC1,-,25,-,-
CC1=C(C(=O)N2CCOCC2)C(c2ccc(-c3ccccc3)cc2)NC(=S)N1 (stereo unspecified),-,-,-,-
S=C(NCCN1CCCCC1)Nc1ccc(Br)cc1,348,.,-,-
Cc1ccc(S(=O)(=O)c2c(N)n(CCC(C)C)c3nc4ccccc4nc23)cc1,-,-,-,-
C=CCC(=O)N1CCCC(CO)(Cc2ccc(F)cc2F)C1 (stereo unspecified),-,-,-,-
COc1cc(CC(=O)N2CCc3ccccc32)cc(OC)c1OC,-,-,-,-
CCOc1ccc(NC(=O)CN(Cc2ccccc2)S(C)(=O)=O)cc1,-,-,-,-
O=S(=O)(Cc1ccc(Cl)cc1)N1CCN(Cc2ccc3c(c2)OCO3)CC1,-,-,-,-
SMILES,SUMO Mot1 rescue,NALP1 yeast inh,PolyA inhibitor,NALP3 yeast inh
CC(CN(C)Cc1ccccc1)OC(=O)C1COc2ccccc2O1 (stereo unspecified),-,-,-,-
COCCn1c(-c2ccc(-c3ccc([N+](=O)[O-])cc3Br)o2)nc2c1c(=O)[nH]c(=O)n2CC(C)C,-,22,-,-
C/C(=N\NC(=O)c1ccc(Cn2cc(Br)cn2)o1)c1cccc(NC(=O)C(C)(C)C)c1,-,-,-,-
O=C(CCCc1c[nH]c2ccccc12)Nc1ccc(S(=O)(=O)Nc2ncccn2)cc1,759,-,-,-
CCCCCCCCCOC(=O)C(CC(=O)O)N1CCOCC1 (stereo unspecified),-,45,-,-
C[C@H](CO)N1C[C@H](C)[C@@H](CN(C)Cc2ccc3c(c2)OCO3)Oc2c(NC(=O)Cc3ccccc3)cccc2C1=O,-,.,.,-
CC(CCc1ccc(O)cc1)N(C)CCc1ccccc1 (stereo unspecified),-,25.8,-,-
O=C(c1ccc(Cl)c(Cl)c1)c1cc(-c2ccccn2)c(N2CCOCC2)s1,-,-,-,-
COc1ccc(NC(=O)c2c(Cl)nc3ccccn23)cc1,-,-,-,-
CC(=O)NC1C(OCc2ccccc2)OC2COC(C)(C)OC2C1O (stereo unspecified),-,-,-,-
CC1(C(=O)NCc2ccccn2)C=CCN1C(=O)c1ccccc1 (stereo unspecified),-,-,-,-
COc1ccc(C)cc1NC(=O)c1cc2ccccc2o1,-,-,-,-
CCOc1ccccc1CN1CCN(Cc2nc3c(s2)CCCC3)CC1CCO (stereo unspecified),-,35.1,-,-
CCC(c1nnnn1C(C)(C)CC)N(CCCO)Cc1cc2cc(C)cc(C)c2[nH]c1=O (stereo unspecified),.,35,-,.

# Screening data: PubChem, several laboratories
